# Measured values published in PubChem BioAssay (NCATS).
# Records with an inconclusive call do not appear. A call without a number means that no potency is given here. Activity calls are given as the source filed them. Calls follow the shape of the dose curve; as a rule, active = well fitted curve in the direction sought with a large enough effect; inconclusive = small, poorly fitted or top-dose-only effect, or another doubt; inactive = no such curve, though single readings can be large; an effect the other way counts as inactive or inconclusive.
# What was measured:
# [1] = qHTS of pediatric cancer cell lines to identify multiple opportunities for drug repurposing: Primary screen for LAN-5 cells (AID 1347100)
# How it was run: (§1)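 Cells (500-1,000/well) in growth media were settled 5 h at 37 degrees C, then given compounds for 48 h. Viability was read as CellTiter-Glo luminescence. Primary runs used MIPE at 11 points (0.78 nM-46 µM) and NPC at 8 points (0.59 nM-46 µM); follow-ups used 11 points.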
# [2] = qHTS of pediatric cancer cell lines to identify multiple opportunities for drug repurposing: Primary screen for Rh18 cells (AID 1347102); also: nearly all actives have a fitted effect of over 65% in size
# How it was run: as §1
# [3] = qHTS of pediatric cancer cell lines to identify multiple opportunities for drug repurposing: Primary screen for OHS-50 cells (AID 1347103); also: nearly all actives have a fitted effect of over 40% in size
# How it was run: (§2)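 Cells (500-1,000/well) rested 5 h, then received compounds for 48 h; metabolically active cells were measured by CellTiter-Glo luminescence. Final concentrations spanned up to 46 µM (MIPE, 11-point) or 0.59 nM-46 µM (NPC, 8-point) in primary screens, 11-point in follow-ups.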
# [4] = qHTS of pediatric cancer cell lines to identify multiple opportunities for drug repurposing: Primary screen for MG 63 (6-TG R) cells (AID 1347105); also: nearly all actives have a fitted effect of over 50% in size
# How it was run: (§3)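 Luminescence from CellTiter-Glo served as readout of metabolically active cells after 48 h compound exposure. Titrations: MIPE 11-point, from 0.78 nM; NPC 8-point, from 0.59 nM (final). Concentration-response curves came straight from the primary screen.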
# [5] = qHTS of pediatric cancer cell lines to identify multiple opportunities for drug repurposing: Primary screen for control Hh wild type fibroblast cells (AID 1347106); also: nearly all actives have a fitted effect of over 55% in size
# How it was run: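 Viability after 48 h compound treatment at 37C, 500-1,000 cells/well, read as ATP luminescence with CellTiter-Glo. Primary screens used 11-point (MIPE, 0.78 nM-46 µM) or 8-point (NPC, 0.59 nM-46 µM) final concentrations; follow-up screens used 11-point dilutions.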
# [6] = qHTS of pediatric cancer cell lines to identify multiple opportunities for drug repurposing: Primary screen for Rh30 cells (AID 1347107); also: nearly all actives have a fitted effect of over 75% in size
# How it was run: as §1
# [7] = qHTS of pediatric cancer cell lines to identify multiple opportunities for drug repurposing: Primary screen for RD cells (AID 1347104); also: nearly all actives have a fitted effect of over 55% in size
# How it was run: as §3
# [8] = qHTS of pediatric cancer cell lines to identify multiple opportunities for drug repurposing: Primary screen for Rh41 cells (AID 1347108); also: nearly all actives have a fitted effect of over 70% in size
# How it was run: as §3
# [9] = qHTS of pediatric cancer cell lines to identify multiple opportunities for drug repurposing: Primary screen for BT-12 cells (AID 1347101); also: nearly all actives have a fitted effect of over 25% in size
# How it was run: as §2
# Potency is read from the fitted curve at half-maximal effect.
SMILES,Potency [1],Potency [2],Potency [3],Potency [4],Potency [5],Potency [6],Potency [7],Potency [8],Potency [9]
CN1C(=O)C[C@H](C(=O)N[C@@H](Cc2cnc[nH]2)C(=O)N2CCC[C@@H]2C(N)=O)NC1=O,20.9 µM (active),inactive,inactive,inactive,inactive,inactive,,,
CNc1nc(-c2ccc3c(N)n[nH]c3c2)cc(N2C[C@@H](C(=O)NC3CCCCC3)CC[C@@H]2C)n1,26.4 µM (active),,0.273 µM (active),,inactive,inactive,20.9 µM (active),,
Nc1ccn([C@@H]2O[C@H](CO)[C@@H](O)[C@H]2O)c(=O)n1,0.0935 µM (active),inactive,13.7 µM (active),inactive,inactive,inactive,inactive,inactive,
Cc1csc(-c2nnc(Nc3ccc(Oc4ncccc4-c4ccnc(N)n4)cc3)c3ccccc23)c1,0.001 µM (active),inactive,,,inactive,inactive,,,
COc1cc(F)c(C(C)C)cc1-c1ccc(C(F)(F)F)cc1CN1C(=O)O[C@H](c2cc(C(F)(F)F)cc(C(F)(F)F)c2)[C@@H]1C,18.7 µM (active),inactive,,inactive,inactive,inactive,inactive,inactive,
N#CC(c1ccnc(NCCc2cccnc2)n1)c1nc2ccccc2s1 (configuration not stated),16.6 µM (active),,19.3 µM (active),,inactive,,23.5 µM (active),23.5 µM (active),21.7 µM (active)
Cc1ccc2c(c1)c1c(n2CCc2ccc(C)nc2)CCN(C)C1,inactive,,,inactive,inactive,inactive,inactive,inactive,inactive
CC1=C(C(=O)Nc2cc3cn[nH]c3cc2F)C(c2ccc(C(F)(F)F)cc2)CC(=O)N1 (configuration not stated),,inactive,inactive,,inactive,inactive,inactive,inactive,inactive
C[C@@H](N)c1ccc(C(=O)Nc2ccnc3[nH]ccc23)cc1,16.6 µM (active),,,,inactive,inactive,,,
COc1cc2nccc(Oc3ccc(NC(=O)Nc4cc(C)on4)c(Cl)c3)c2cc1OC,10.5 µM (active),,19.3 µM (active),,,,33.2 µM (active),14.8 µM (active),
COc1ccc(CCN(C)CCCOc2ccc(S(=O)(=O)c3[nH]c4ccccc4c3C(C)C)cc2)cc1OC,23.5 µM (active),,,,inactive,inactive,,,
CCCCCCCCCCCCCC(=O)N[C@H](CO)[C@H](O)c1ccc([N+](=O)[O-])cc1,,inactive,inactive,,inactive,inactive,,inactive,24.3 µM (active)
COc1cc2c(cc1OC)CC(=O)N(CCCN(C)C[C@H]1Cc3cc(OC)c(OC)cc31)CC2,inactive,,,inactive,inactive,inactive,,,
NC(=O)c1nnn(Cc2cc(Cl)c(C(=O)c3ccc(Cl)cc3)c(Cl)c2)c1N,20.9 µM (active),,21.7 µM (active),,inactive,,,,
Cc1nn(Cc2ccccc2Cl)c(C)c1CN(C)CC(O)COc1ccc(Cl)cc1 (configuration not stated),20.9 µM (active),,24.3 µM (active),,inactive,,33.2 µM (active),18.7 µM (active),
C[C@H](CCC(=O)O)[C@H]1CC[C@H]2[C@H]3[C@@H](CC[C@]12C)[C@@]1(C)CC[C@@H](O)C[C@H]1C[C@@H]3O,,inactive,inactive,,inactive,inactive,,,inactive
COc1cc(N2CCN(C)CC2)ccc1Nc1nc(N)c(C(=O)c2c(Cl)cccc2Cl)s1,16.6 µM (active),,inactive,,inactive,inactive,29.6 µM (active),inactive,
O=C(Nc1ccccc1)Nc1ccc(-c2ccc(C(=O)[C@H]3CCC[C@H]3C(=O)O)cc2)cc1,inactive,,,,inactive,,,,
c1ccc(-c2oc3ncnc(NC[C@@H]4CCCO4)c3c2-c2ccccc2)cc1,18.7 µM (active),,27.3 µM (active),,inactive,18.7 µM (active),29.6 µM (active),18.7 µM (active),
CN(C)CCCNC(=O)c1ccc(-c2cc(O)c3ncccc3c2)cc1,inactive,,,inactive,,,,,
COc1ccc2cc1Oc1ccc(cc1)C[C@H]1c3cc(c(OC)cc3CCN1C)Oc1c(OC)c(OC)cc3c1[C@H](C2)N(C)CC3,,inactive,17.2 µM (active),,inactive,,,,7.69 µM (active)
Fc1ccc(C(c2ccc(F)cc2)N2CCN(CC=Cc3ccccc3)CC2)cc1,inactive,,inactive,,inactive,inactive,inactive,,
OC1CCC(Nc2ncc3nc(Nc4c(F)cc(F)cc4F)n([C@@H]4CCOC4)c3n2)CC1 (some centres not stated),,inactive,,inactive,inactive,,,inactive,inactive
CC(O)=C(C#N)C(=O)Nc1ccc(C(F)(F)F)cc1,inactive,,,,inactive,,,,
COC(=O)Nc1ccc(-c2nc(N3CCOCC3)c3cnn(C4CCN(C(=O)OC)CC4)c3n2)cc1,,6.62 µM (active),0.432 µM (active),0.469 µM (active),0.0209 µM (active),inactive,1.66 µM (active),1.32 µM (active),0.611 µM (active)
CO[C@H]1O[C@@H]2O[C@@]3(C)CC[C@@H]4[C@@H](C)CC[C@@H]([C@H]1C)[C@@]24OO3,20.9 µM (active),,,inactive,inactive,,,inactive,
O=S(=O)(O)c1ccc2cc(N=Nc3cc(S(=O)(=O)O)c4cccnc4c3O)ccc2c1,inactive,,,,inactive,,,,
COc1ccc2c(c1)CC[C@H]1[C@@H]2CC[C@]2(C)[C@@H](NCCCCCCN3C(=O)C=CC3=O)CC[C@H]12,inactive,,,,inactive,,inactive,,
